The results in this text go back to PubChem BioAssay AID720706 (Broad Institute, 2013).

Values joined by “and” are separate entries in the source; they are usually repeats but may differ in a detail not shown here. Identical values can stand only once. About 5,500 (1.6%) of roughly 350,000 compounds were called active.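 How the source made its calls: active means significant combined selectivity score with lowered wild-type GFP, culture density cut under 30%, mutant RFP and density less affected; inactive means any of these conditions unmet.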 Shown is part of a subset that was picked to be rich in actives.

The experiment is described as follows: reduced GFP signal of wild-type E. coli, primary screen, bacterial rRNA inhibitor project, GFP/RFP fluorescence, OD600, single point (AID 720706). As to conditions: E. coli WT GFP vs humanized-ribosome RFP mutants, 24 h; GFP signal change (wild-type ribosome): stronger effect = lower value, DMSO median 0, no signal -100; OD600 change: measured here: OD600 growth, DMSO median 0, no signal -100; RFP signal change: measured here: RFP humanized mutant strains, DMSO median 0, no signal -100, concentration not given here.
With `COC(=O)C[C@@H]1CC[C@@H]2[C@H](COc3ccc(NS(=O)(=O)c4ccccc4F)cc3C(=O)N2C)O1`, the GFP signal change (wild-type ribosome) is -1.08% (inactive), the OD600 change came out at 1.69% and the RFP signal change was 1.71%.

With `O=C(Nc1nnc(SCc2c(Cl)cccc2Cl)s1)c1cccc([N+](=O)[O-])c1`, the GFP signal change (wild-type ribosome) was 1.43% (inactive), the OD600 change was -3.04% and the RFP signal change is -1.26%.

Turning to `CC(=O)N1[C@@H]2c3ccc(-c4ccccc4)c(=O)n3C[C@@H]2[C@@H](CO)[C@@H]1C(=O)NCc1ccccc1F`, the GFP signal change (wild-type ribosome) is 1.92% (inactive), the OD600 change is 0.235% and the RFP signal change is 0.825%.

`CCNC(=O)[C@H]1[C@H](CO)[C@H]2Cn3c(cccc3=O)[C@@H]1N2Cc1cc(F)ccc1F`: the GFP signal change (wild-type ribosome) was 0.156% (inactive), the OD600 change was found to be 3.74% and the RFP signal change is 1%.

For the molecule `O=C(Cc1cccc2ccccc12)NNC(=O)Nc1ccc(Cl)cc1`, the GFP signal change (wild-type ribosome) is -29.7% (active), the OD600 change was -2% and the RFP signal change stood at -3.61%.

Consider `C[C@@H]1CN([C@H](C)CO)C(=O)c2cc(NS(C)(=O)=O)ccc2O[C@H]1CN(C)C(=O)Nc1cccc2ccccc12`, for which the GFP signal change (wild-type ribosome) was 2.55% (inactive), the OD600 change is 10.8% and the RFP signal change was 2.43%.

Regarding `Cc1ccc(NNC(=O)c2c(F)cccc2Cl)cc1Cl`, the GFP signal change (wild-type ribosome) is -32.7% (active), the OD600 change was -2.5% and the RFP signal change was -1.17%.

With `CC(C)NC(=O)N(C)C[C@@H]1Oc2ccc(NC(=O)CCCCCC(=O)Nc3ccccc3N)cc2C(=O)N([C@@H](C)CO)C[C@H]1C`, the GFP signal change (wild-type ribosome) was 1.03% (inactive), the OD600 change worked out at -8.13% and the RFP signal change was -0.166%.

In the case of `COc1ccc2oc(C(=O)NCc3ccco3)c(C)c2c1`, the GFP signal change (wild-type ribosome) was -31.1% (active), the OD600 change was -11.6% and the RFP signal change was 2.2%.

In the case of `COc1ccccc1CCNC(=O)CSc1nnc2ccc(-c3cccnc3)nn12`, the GFP signal change (wild-type ribosome) is -2.66% (inactive), the OD600 change was 7.92% and the RFP signal change is 10.5%.

In the case of `Cc1ccc(-c2ccc([C@H]3[C@H]4CN(S(=O)(=O)c5cccc(F)c5)CC(=O)N4[C@H]3CO)cc2)cc1`, the GFP signal change (wild-type ribosome) was 1.77% (inactive), the OD600 change is 8.11% and the RFP signal change was -0.692%.

Regarding `O=C(COC(=O)CCCSc1nc2ccccc2[nH]1)Nc1ccc(Oc2ccccc2)cc1`, the GFP signal change (wild-type ribosome) was -34.8% (inactive), the OD600 change was found to be -55% and the RFP signal change was 0.945%.

`CCC(=O)N(C)C[C@@H]1Oc2ncc(-c3ccccc3OC)cc2C(=O)N([C@@H](C)CO)C[C@@H]1C`: the GFP signal change (wild-type ribosome) was -1.63% (inactive), the OD600 change worked out at 0.66% and the RFP signal change was 1.16%.

For the molecule `Cn1cnc(CCNC(=O)C[C@@H]2CC[C@H]3[C@@H](COC[C@@H](O)CN3C(=O)Nc3ccc(Cl)cc3)O2)c1`, the GFP signal change (wild-type ribosome) is -23.1% (inactive), the OD600 change amounted to -23.2% and the RFP signal change was -3.05%.

As to `Cc1ccccc1-c1cnc2c(c1)C(=O)N([C@H](C)CO)C[C@@H](C)[C@H](CN(C)C(=O)c1cccnc1)O2`, the GFP signal change (wild-type ribosome) is 2.61% (inactive), the OD600 change turned out to be 12.8% and the RFP signal change is -2.14%.

For `Cc1ccc2c(c1)C1C[N+](C)(CC(=O)c3ccccc3)CCC1N2C(=O)c1ccccc1Cl` (stereo unspecified), the GFP signal change (wild-type ribosome) was -33.1% (active), the OD600 change was -36.3% and the RFP signal change came to 20.4%.

Regarding `O=S(=O)(Cc1ccccc1)NCC[C@@H]1CC[C@@H](NS(=O)(=O)c2ccccc2)[C@@H](CO)O1`, the GFP signal change (wild-type ribosome) was -0.181% (inactive), the OD600 change came out at 0.151% and the RFP signal change was 1.58%.

As to `O=C(c1cccs1)N1CCC(c2nc3ccccc3s2)CC1`, the GFP signal change (wild-type ribosome) is -27.6% (inactive), the OD600 change came to -25.9% and the RFP signal change was 9.84%.

Take `O=C(NCCN1CCCCC1)[C@@H]1N[C@@H]2c3ccc(-c4ccccc4)c(=O)n3C[C@@H]2[C@H]1CO`: the GFP signal change (wild-type ribosome) is -1.4% (inactive), the OD600 change came out at 4.26% and the RFP signal change is -4%.

For `Cc1noc(C)c1NC(=O)N(C)C[C@H]1OCCCC[C@@H](C)Oc2ccc(NC(=O)NC(C)C)cc2C(=O)N([C@@H](C)CO)C[C@H]1C`, the GFP signal change (wild-type ribosome) is -0.208% (inactive), the OD600 change was determined as -7.75% and the RFP signal change turned out to be -1.31%.

With `C/C=C/c1cnc2c(c1)C(=O)N([C@H](C)CO)C[C@H](C)[C@H](CN(C)C(=O)c1cccc(F)c1)O2`, the GFP signal change (wild-type ribosome) was 2.26% (inactive), the OD600 change was 2.83% and the RFP signal change is -3.73%.

With `N#Cc1ccc(-c2ccc([C@H]3[C@H](CO)N4C(=O)CN(C(=O)Cc5ccccc5)C[C@@H]34)cc2)cc1`, the GFP signal change (wild-type ribosome) was -1.02% (inactive), the OD600 change is -2.88% and the RFP signal change is -0.285%.

As to `CC(NC(=O)c1ccccc1)C(=O)OCC(=O)Nc1cccc(S(=O)(=O)N2CCCC2)c1` (stereo unspecified), the GFP signal change (wild-type ribosome) is -2.56% (inactive), the OD600 change is 4.84% and the RFP signal change is -0.0785%.

Turning to `COCc1cn(CC[C@H]2CC[C@H](NC(=O)Cc3cccnc3)[C@H](CO)O2)nn1`, the GFP signal change (wild-type ribosome) is -2.43% (inactive), the OD600 change is -1.71% and the RFP signal change worked out at -2.1%.

In the case of `CN(C)C(=O)c1cccc(-c2ccc(C3[C@H]4CNC[C@@H]3N4C(=O)Nc3ccccc3F)cc2)c1` (stereo partly specified), the GFP signal change (wild-type ribosome) is 0.866% (inactive) and 2.44% (inactive); the OD600 change is -5.13% and 4.05%; the RFP signal change is -2.14% and 0.208%.

Consider `CCNc1ccc(C(=O)OCC(=O)N2c3ccccc3NC(=O)C2(C)C)cc1[N+](=O)[O-]`, for which the GFP signal change (wild-type ribosome) was -25.9% (active), the OD600 change is -16.2% and the RFP signal change is -4.1%.

For the molecule `CC(C)=C1SC(N2CCN(c3ccc(C)c(Cl)c3)CC2)=NC1=O`, the GFP signal change (wild-type ribosome) is -1.49% (inactive), the OD600 change is -2.03% and the RFP signal change was -2.71%.

In the case of `CCn1c(SCC(=O)Nc2cc(C)c(Cl)cc2OC)nnc1-c1ccco1`, the GFP signal change (wild-type ribosome) was -38.4% (inactive), the OD600 change was -53.5% and the RFP signal change was -9.88%.

Regarding `CCN1CCN(c2nc(Nc3cccc(F)c3)nc(N)c2[N+](=O)[O-])CC1`, the GFP signal change (wild-type ribosome) is 1.28% (inactive), the OD600 change was -14.8% and the RFP signal change was -3.28%.

As for `C[C@H](CO)N1C[C@H](C)[C@H](CN(C)C(=O)C2CC2)Oc2cc(-c3cccnc3)ccc2S1(=O)=O`, the GFP signal change (wild-type ribosome) was -1.18% (inactive), the OD600 change was 3.4% and the RFP signal change was 0.533%.

`CC(=O)Nc1ccc(S(=O)(=O)N2CCN(c3ccc([N+](=O)[O-])c(NCCN4CCOCC4)c3)CC2)cc1`: the GFP signal change (wild-type ribosome) was -2.32% (inactive), the OD600 change is 3% and the RFP signal change is 1.54%.

`Cc1cccc(NC(=O)c2nc(S(=O)(=O)Cc3ccccc3)ncc2Cl)c1`: the GFP signal change (wild-type ribosome) is -14.7% (active), the OD600 change is 11% and the RFP signal change turned out to be -6.12%.
